Experimental data: PubChem BioAssay (NCATS)
Where “and” joins values, the source holds several entries; their conditions need not be identical. Identical values can stand only once. Inconclusive results are not listed. Calls of active or inactive are those of the source. Unless noted, calls come from the whole dose curve; as a rule, active = well fitted curve in the direction sought with a large enough effect; inconclusive = small, poorly fitted or top-dose-only effect, or another doubt; inactive = no such curve, though single readings can be large; an effect the other way counts as inactive or inconclusive.

What was measured:
[1] = P-glycoprotein substrates identified in KB-8-5-11 adenocarcinoma cell line, qHTS therapeutic library screen (AID 1346987); note: nearly all actives have a fitted effect of over 65% in size; note: potency is the fitted concentration of half-maximal effect; for activity change, negative = cytotoxicity: % is set by controls: 0 for no effect and ±100 for the full control effect
Summary of the method: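 Luminescence from CellTiter-Glo, read 5 min after addition, quantified survival of KB-8-5-11 (P-gp-overexpressing) cells exposed to compounds for 72 h. AC50 was derived from concentration-response curves.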

[2] = system: Zika virus NS2B-NS3 protease (unlinked complex); test: Primary screen GU Rhodamine qHTS for Zika virus inhibitors: Unlinked NS2B-NS3 protease assay (AID 1347159); note: % is set by controls: 0 for no effect and ±100 for the full control effect; nearly all actives have a fitted effect of over 60% in size
Summary of the method: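 Unlinked NS2B/NS3, 25 nM; Rhod110 peptide, 1.5 microM; compounds, up to 114 microM. Reaction run 15 min at RT in 10 mM Tris-HCl pH 8.0, 0.01% Tween 20; kinetic fluorescence change fitted with a 4-parameter Hill model.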

[3] = system: Zika virus NS2B-NS3 protease (linked construct); test: Primary screen NINDS Rhodamine qHTS for Zika virus inhibitors (AID 1347160); note: % is set by controls: 0 for no effect and ±100 for the full control effect; nearly all actives have a fitted effect of over 55% in size
Summary of the method: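 Single-chain NS2B-NS3 protease, 25 nM, pH 8.0; compounds preincubated 15 min. Activity: Rhodamine110 release from 1.5 microM substrate over 15 min, room temperature, data fitted to 4-parameter Hill.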

[4] = biological target: Calcium and integrin-binding protein 1 (Homo sapiens) (UniProt Q99828); test: Primary qHTS for Identification of Calcium Integrin Binding Protein 1 (CIB1) Competitor (AID 1508620);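 note: GST tagged CIB1 binding a fluorescein labelled alphaIIb integrin peptide tracer; top concentration of the series differs between compounds; % is set by controls: 0 for no effect and ±100 for the full control effect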
Summary of the method: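 Fluorescence polarization competition: CIB1-GST (1 uM final) preincubated with compound 15 min at room temperature, then FITC-labeled alphaIIb peptide (100 nM final) added for another 15 min. Polarization read at Ex 480/Em 540.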

[5] = Primary qHTS for inhibitors of nuclear receptor binding SET domain protein 2 (NSD2) in an isogenic RCH-ACV NSD2 p.E1099K mutant (9B) (AID 1645876); note: nearly all actives have a fitted effect of over 70% in size; note: potency is the fitted concentration of half-maximal effect; for activity change, negative = viability loss: % is set by controls: 0 for no effect and ±100 for the full control effect
[6] = Primary qHTS for inhibitors of nuclear receptor binding SET domain protein 2 (NSD2) in an RCH-ACV wild type WT cells (2C) (AID 1645877); note: nearly all actives have a fitted effect of over 70% in size; note: potency is the fitted concentration of half-maximal effect
[7] = biological target: Phospholipid hydroperoxide glutathione peroxidase GPX4 (Homo sapiens) (UniProt P36969); test: Primary qHTS Assay for Inhibitors of Recombinant Selenoprotein Glutathione Peroxidase 4 (GPX4) (AID 1845192); details: outcome: dose series up to 50 µM unless noted; note: % is set by controls: 0 for no effect and ±100 for the full control effect; nearly all actives have a fitted effect of over 65% in size
Summary of the method: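 qHTS, GR-coupled: GPX4 200 nM + cpd 30 min RT → GSH 1 mM, NADPH 0.5 mM, GR 100 nM → CHP 0.5 mM start; fluor 340/450 at t0 and t15 min; no-enzyme wells as control.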

[8] = biological target: Luciferin 4-monooxygenase (Photinus pyralis) (UniProt P08659); test: Primary firefly luciferase (FLuc) qHTS assay for identification of artifact compounds. (AID 1845220);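 note: plate controls were DMSO vehicle for no effect and no enzyme for full effect; nearly all actives have a fitted effect of over 60% in size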
Summary of the method: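 Reaction readout was CCD-imaged luminescence, taken 5 min after adding 10 nM purified firefly enzyme to compound-treated wells holding 10 uM luciferin and ATP in pH 7.6 buffer.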

[9] = Primary fluorescence-based thiol-reactive (MSTI) qHTS assay for identification of artifact compounds. (AID 1845221);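 note: thiol-reactive compounds lower the probe fluorescence signal; nearly all actives have a fitted effect of over 65% in size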
Summary of the method: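 Compounds were incubated 1 h at room temperature in the dark with the MSTI probe (4 uM) in PBS pH 7.4, 2% DMSO. Signals were normalized between Acetyl-MSTI and MSTI.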

[10] = system: Nanoluciferase (engineered Oplophorus gracilirostris luciferase); test: Primary Nanoluciferase (NLuc) qHTS assay for identification of artifact compounds. (AID 1845222);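 note: NLuc secreted into diluted conditioned medium of S16 cells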
Summary of the method: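 Concentration-response data were obtained by luminescence after 5 min with Nano-Glo substrate at 1:100. The enzyme was diluted S16 NLuc-expressing cell medium, preincubated with compound for 15 min at RT. Curves were fitted with a 4-parameter Hill model.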

Hek293T = test: Primary qHTS to identify gynecologic anti-cancer compounds using libraries of approved drugs and bioactive compounds (AID 1345084); details: Gynecologic cancer cell panel viability, ATPlite luminescence, 48 h, control line for the selectivity index; series mostly up to 57.5 µM; note: % is set by controls: 0 for no effect and ±100 for the full control effect; nearly all actives have a fitted effect of over 55% in size
Summary of the method: (§1)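 Luminescence from the ATPlite ATP-monitoring reagent indicates viable cell number; lower signal means cytotoxicity. Cells received compound 16 h after seeding and were exposed for 48 h across five concentrations.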

JEG-3 = test: as above; details: Gynecologic cancer cell panel viability, ATPlite luminescence, 48 h; series mostly up to 57.5 µM
Summary of the method: as §1

Tov-21-G = test: as above; details: Gynecologic cancer cell panel viability, ATPlite luminescence, 48 h; series mostly up to 57.5 µM
Summary of the method: as §1

Tov112D = test: as above; details: Gynecologic cancer cell panel viability, ATPlite luminescence, 48 h; series mostly up to 57.5 µM
Summary of the method: as §1

[11] = P-glycoprotein substrates identified in KB-3-1 adenocarcinoma cell line, qHTS therapeutic library screen (AID 1346986); note: nearly all actives have a fitted effect of over 60% in size;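 note: potency is the fitted concentration of half-maximal effect; potency is for cytotoxicity meaning loss of cell viability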; for activity change, negative = cytotoxicity: % is set by controls: 0 for no effect and ±100 for the full control effect
Summary of the method: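 72 h cell-killing screen, 500 cells/well, CellTiter-Glo luminescence. Paired lines KB-3-1/KB-8-5-11; P-gp dependence checked by tariquidar co-treatment and HEK-293 MDR-19 versus empty-vector cells.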

[12] = biological target: Glutathione peroxidase 1 (Homo sapiens) (UniProt P07203); test: Primary qHTS Assay for Inhibitors of Recombinant Selenoprotein Glutathione Peroxidase 1 (GPX1) (AID 1845191); note: nearly all actives have a fitted effect of over 65% in size
Summary of the method: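 GPX1 10 nM, GR 100 nM, GSH 1 mM, NADPH 0.5 mM, CHP 0.5 mM (final). 30-min cpd preincubation, RT. Ex340/Em450 read t=0, t=15 min.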

[13] = qHTS drug screen for cell cycle checkpoint inhibitors in PARPi-resistant BRCA-mutant ovarian cancer cell lines. (AID 1963452; calls by dose curve; note: potency is the fitted concentration of half-maximal effect); details: PEO1/OlaR viability, CellTiter-Glo luminescence, 96 h; for Z-AUC: stronger effect = lower value
Summary of the method: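 PEO1, PEO4 and PEO1/OlaR ovarian cancer cells, 600 per well, exposed 96 h at 37C to a dilution series. Viability read by CellTiter-Glo luminescence, normalized to DMSO and empty wells; activity summarized as Z-AUC.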

[14] = Drug repurposing screens with cells derived from glioblastoma tumor samples (AID 1345199); details: GBM patient neurospheres viability, ATP luminescence, 48 h; for Potency: tumour line A; note: potency is the fitted concentration of half-maximal effect; for all read-outs here: nearly all actives have a fitted effect of over 40% in size
Summary of the method: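 Primary testing used CD133+ neurospheres from four GBM patients, seven concentrations, 48 h exposure and ATP-based viability; confirmation added three slower-growing patient lines.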

[15] = measured here: PEO1 parental Z-AUC
[16] = at 45.9 µM (top of the series), tumour line B
[17] = at 45.9 µM (top of the series), tumour line D
[18] = at 46.1 µM (top of the series), tumour line C

Glutathione peroxidase 1 (Homo sapiens), sequence (P07203 whole entry, looked up): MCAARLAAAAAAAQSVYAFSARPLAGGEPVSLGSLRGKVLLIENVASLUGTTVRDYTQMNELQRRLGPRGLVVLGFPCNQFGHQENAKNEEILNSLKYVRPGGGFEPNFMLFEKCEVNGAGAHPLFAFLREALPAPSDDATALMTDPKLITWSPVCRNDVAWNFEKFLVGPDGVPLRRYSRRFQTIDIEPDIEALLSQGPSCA
Phospholipid hydroperoxide glutathione peroxidase GPX4 (Homo sapiens), sequence (P36969 whole entry, looked up): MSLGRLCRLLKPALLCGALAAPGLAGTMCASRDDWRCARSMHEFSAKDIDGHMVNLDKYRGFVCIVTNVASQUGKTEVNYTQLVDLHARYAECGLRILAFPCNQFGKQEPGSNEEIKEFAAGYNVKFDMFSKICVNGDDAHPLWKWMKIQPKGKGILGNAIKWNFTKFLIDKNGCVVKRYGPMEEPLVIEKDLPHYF
Calcium and integrin-binding protein 1 (Homo sapiens), sequence (Q99828 whole entry, looked up): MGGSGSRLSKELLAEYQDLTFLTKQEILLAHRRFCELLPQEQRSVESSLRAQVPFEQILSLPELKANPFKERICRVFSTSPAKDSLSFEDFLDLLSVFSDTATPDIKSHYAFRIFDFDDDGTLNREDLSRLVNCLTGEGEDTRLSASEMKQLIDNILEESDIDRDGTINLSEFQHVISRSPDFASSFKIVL

N#Cc1cccc(C#N)c1-c1nc2c3ccccc3c3cc(Cl)ccc3c2[nH]1
Potency [1]: 23.1 µM (active) | Potency [2]: inactive | Potency [3]: inactive | outcome [4]: inactive | Potency [5]: 10.3 µM (active) | Potency [6]: 10.3 µM (active) | Potency [7]: inactive | Potency [8]: inactive | Potency [9]: inactive | Potency [10]: inactive | Potency (Hek293T): inactive | Potency (JEG-3): inactive | Potency (Tov-21-G): inactive | Potency (Tov112D): inactive

CC1(C)N=C(N)N=C(N)N1c1ccc(Cl)cc1
Potency [1]: inactive

CCCCCCCCCCCCC/C=C/[C@@H](O)[C@H](CO)N(C)C
activity change, negative = cytotoxicity [11]: -2.89% [at 5.11 µM] (inactive) | outcome [1]: inactive [at 5.11 µM] | activity change, negative = viability loss [5]: -1.18% [at 4.96 µM] (inactive) | activity change, negative = cell killing [6]: 4.48% [at 4.96 µM] (inactive) | Potency [12]: inactive

COc1cc(F)ccc1-c1ncnc(Nc2cccc(CS(C)(=N)=O)c2)n1 (configuration not stated)
Potency [11]: 1.46 µM (active) | Potency [1]: 5.17 µM (active) | Potency [5]: 0.525 µM (active) | Potency [12]: inactive | Potency [7]: inactive | Z-AUC [13]: -0.906 (inactive) | Z-AUC [13, 15]: -1.2 | Z-AUC ([13]; measured here: PEO4 Z-AUC): -0.831

O=C1NC(=O)/C(=C/c2ccc3nccc(-c4ccncc4)c3c2)S1
Potency [11]: 1.64 µM (active) | Potency [1]: 3.66 µM (active) | Potency [5]: 920 nM (active) and 332 nM (active) | Potency [6]: 920 nM (active) and 525 nM (active) | Potency [12]: inactive | Potency [7]: inactive | Potency [13]: 1.95 µM (active) | Z-AUC [13, 15]: -1.47 | Z-AUC ([13]; measured here: PEO4 Z-AUC): -1.84

COc1c(Nc2ncc(Cl)c(N[C@H]3[C@H](C(N)=O)[C@@H]4C=C[C@@H]3C4)n2)ccc2c1CCC(N1CCOCC1)CC2 (some centres not stated)
Potency [11]: 6.51 µM (active) | Potency [1]: 4.11 µM (active) | Potency [5]: 1.05 µM (active) | Potency [6]: 3.32 µM (active)

CCN(CC)C(=O)c1cc(S(=O)(=O)Cc2ccccc2)c(N2CCC(c3ccccc3)CC2)cc1N(CC)CCN(C)C
Potency [1]: 16.4 µM (active) | outcome [4]: inactive

CCOC(=O)CCC(=O)O[C@H]1[C@H](O[C@@H]2[C@@H](C)[C@H](O[C@H]3C[C@@](C)(OC)[C@@H](O)[C@H](C)O3)[C@@H](C)C(=O)O[C@H](CC)[C@@](C)(O)[C@H](O)[C@@H](C)C(=O)[C@H](C)C[C@@]2(C)O)O[C@H](C)C[C@@H]1N(C)C
activity, negative = cell killing [14, 16]: -6.36% (inactive) | activity, negative = cell killing [14, 17]: -16.9% (inactive) | activity, negative = cell killing [14, 18]: 1.07% (inactive) | Potency [14]: 35.5 µM (active)

C/C1=C2N=C(/C=C3N=C(/C(C)=C4\[N-]C(C(CC(N)=O)C4(C)CCC(=O)NCC(C)OP(=O)([O-])OC4C(CO)OC(n5cnc6cc(C)c(C)cc65)C4O)C4(C)N=C1C(CCC(N)=O)C4(C)CC(N)=O)C(CCC(N)=O)C\3(C)C)C(CCC(N)=O)C/2(C)CC(N)=O.[CH3-].[Co+3] (configuration not stated)
activity, negative = cell killing [14, 17]: -36.9% (inactive)

CN(CC(=O)N1CCOCC1)Cc1c(Cl)cccc1NC(=O)c1ccccc1
Potency [12]: inactive | Potency [7]: inactive | activity, negative = cell killing [14, 16]: -3.67% (inactive) | activity, negative = cell killing [14, 17]: -22.4% (inactive) | activity, negative = cell killing [14, 18]: -9.11% (inactive) | Potency [14]: 35.5 µM (active)

O=C(NOCCO)c1cc(CN2OCCCC2=O)c(F)c(F)c1Nc1ccc(I)cc1F
Potency [11]: inactive | Potency [1]: inactive | Potency [5]: inactive | Potency [12]: inactive | Z-AUC [13]: -1.18 (inactive) | Z-AUC [13, 15]: -0.961 | Z-AUC ([13]; measured here: PEO4 Z-AUC): -1.01

COc1cc([C@@H]2c3cc4c(cc3C(O[C@@H]3O[C@@H]5CO[C@@H](C)O[C@H]5[C@H](O)[C@H]3O)C3COC(=O)[C@@H]32)OCO4)cc(OC)c1OP(=O)(O)O (some centres not stated)
Potency [1]: 18.4 µM (active) | activity, negative = cell killing [14, 16]: -18.7% (inactive) | activity, negative = cell killing [14, 17]: -17% (inactive) | activity, negative = cell killing [14, 18]: -13.7% (inactive) | Potency [14]: 15.8 µM (active)

CC(=O)Nc1ccc(C(=O)NC(C)(C)C)cc1
Potency [11]: inactive | Potency [1]: inactive | Potency [5]: inactive | Potency [6]: inactive | Potency [12]: inactive | Z-AUC [13]: 1.04 (inactive) | Z-AUC [13, 15]: 0.805 | Z-AUC ([13]; measured here: PEO4 Z-AUC): 0.364

CNS(=O)(=O)c1ccc2c(c1)/C(=C/c1[nH]c3c(c1CCCN1CCN(C)CC1)CCCC3)C(=O)N2
Potency [11]: inactive | Potency [1]: inactive | Potency [5]: inactive | Potency [12]: inactive | Potency [7]: inactive | Z-AUC [13]: 0.43 (inactive) | Z-AUC [13, 15]: 0.259 | Z-AUC ([13]; measured here: PEO4 Z-AUC): -0.147
